System: Vero E6 infected with SARS-CoV-2
Test: inhibition of SARS-CoV-2 cytopathic effect; higher = more antiviral protection, active = above 15
Settings: 48 h

Measured: inhibition of SARS-CoV-2 cytopathic effect

Cc1nnc(C[C@@H]2C=C(c3ccc(Cl)cc3)c3ccccc3-n3c(C)nnc32)o1
inactive: 1 nM 1.71% | 8.33 nM 0.46% | 100 nM 2.65% | 833.33 nM -4.91% | 10000 nM -11.7%

c1ccc(N2CCN(Cc3nc4ccccc4[nH]3)CC2)nc1
inactive: 1 nM 3.44% | 8.33 nM 2.21% | 100 nM -0.12% | 833.33 nM 0.36% | 10000 nM -0.76%

CN1c2ccccc2C(NCCCCCCC(=O)O)c2ccc(Cl)cc2S1(=O)=O (stereo not given) [tianeptine]
inactive: 1 nM 6.9% | 8.33 nM -1.19% | 100 nM 0.25% | 833.33 nM 2.13% | 10000 nM -1.2%

CC[C@@H]1C(=O)OC[C@@H]1Cc1cncn1C [pilocarpine]
inactive: 1 nM 0.9% | 8.33 nM 1.12% | 100 nM 1.22% | 833.33 nM 3.49% | 10000 nM 3.05%

NC(=O)CN1CC(c2ccccc2)CC1=O (stereo not given) [phenylpiracetam]
inactive: 1 nM 1.63% | 8.33 nM -10.6% | 100 nM 2.27% | 833.33 nM 1.14% | 10000 nM -0.44%

O=C1c2ccccc2-c2n[nH]c3cccc1c23 [pyrazolanthrone]
inactive: 1 nM -4.36% | 8.33 nM 0.82% | 100 nM -1.61% | 833.33 nM -1.07% | 10000 nM -5.91%

CC(=O)OCC1=C(C(=O)O)N2C(=O)[C@@H](N)[C@H]2SC1 [7-aminocephalosporanic-acid]
inactive: 1 nM -5.97% | 8.33 nM -2.34% | 100 nM -5.2% | 833.33 nM -0.34% | 10000 nM 3.59%

NCCCS(=O)(=O)O [tramiprosate]
inactive: 1 nM 2.5% | 8.33 nM 3.61% | 100 nM 3.29% | 833.33 nM 3.22% | 10000 nM 2.51%

COc1ccc(C(=O)CC2(O)C(=O)Nc3c(Cl)ccc(Cl)c32)cc1 (stereo not given)
inactive: 1 nM 2.13% | 8.33 nM 3.01% | 100 nM -1.11% | 833.33 nM 1.43% | 10000 nM -1.83%

CCC(C(=O)O)c1ccc(CC(C)C)cc1 (stereo not given) [butibufen]
inactive: 1 nM -2.32% | 8.33 nM -1% | 100 nM 1.35% | 833.33 nM 2.34% | 10000 nM -0.15%

CC#CCC(C)[C@H](O)/C=C/[C@@H]1[C@H]2C/C(=C/CCCC(=O)O)C[C@H]2C[C@H]1O (stereo not given in full) [iloprost]
inactive: 1 nM -0.22% | 8.33 nM -1.1% | 100 nM -0.18% | 833.33 nM -2.21% | 10000 nM -1.94%

Cc1cc(O)ccc1Cl [chlorocresol]
inactive: 1 nM -0.46% | 8.33 nM 2.29% | 100 nM 1.47% | 833.33 nM 1.63% | 10000 nM 1.88%

CC1(C)O[C@@H]2C[C@H]3[C@@H]4CCC5=CC(=O)CC[C@]5(C)[C@@]4(F)[C@@H](O)C[C@]3(C)[C@]2(C(=O)CCl)O1 [halcinonide]
inactive: 1 nM 2.25% | 8.33 nM 1.06% | 100 nM -0.43% | 833.33 nM -0.9% | 10000 nM -0.92%

Cn1cnc2c(F)c(Nc3ccc(Br)cc3F)c(C(=O)NOCCO)cc21 [binimetinib]
inactive: 1 nM 3.85% | 8.33 nM -3.38% | 100 nM -9.91% | 833.33 nM -10.1% | 10000 nM -12%

C1COC(NC(C2CC2)C2CC2)=N1 [rilmenidine]
inactive: 1 nM 2.93% | 8.33 nM 3.39% | 100 nM -2.62% | 833.33 nM -3.95% | 10000 nM -6.59%

CC/C=C(\C(=O)N[C@@H]1C(=O)N2C(C(=O)OCOC(=O)C(C)(C)C)=C(COC(N)=O)CS[C@H]12)c1csc(N)n1 [cefcapene-pivoxil]
inactive: 1 nM -0.85% | 8.33 nM -2.87% | 100 nM -0.76% | 833.33 nM 1.69% | 10000 nM -0.26%

COc1cc([C@@H]2c3cc4c(cc3[C@@H](O[C@@H]3O[C@@H]5CO[C@@H](C)O[C@H]5[C@H](O)[C@H]3O)[C@H]3COC(=O)[C@H]23)OCO4)cc(OC)c1OP(=O)(O)O [etoposide-phosphate]
inactive: 1 nM -3.4% | 8.33 nM -1.24% | 100 nM -0.75% | 833.33 nM -0.98% | 10000 nM 1.67%

CN(C)CCCSc1ccccc1NC(=O)/C=C/c1ccccc1 [cinanserin]
inactive: 1 nM 1.46% | 8.33 nM 0.94% | 100 nM -0.47% | 833.33 nM -4.69% | 10000 nM -4.38%

COc1cc(OC)nc(O[C@H](C(=O)O)C(OC)(c2ccccc2)c2ccccc2)n1 [darusentan]
inactive: 1 nM 0.26% | 8.33 nM -0.2% | 100 nM 0.62% | 833.33 nM -2.26% | 10000 nM -0.49%

CNC(=O)CN(CCN(CCN(CC(=O)[O-])CC(=O)NC)CC(=O)[O-])CC(=O)[O-].[Gd+3] [gadodiamide]
inactive: 1 nM -0.88% | 8.33 nM -0.45% | 100 nM -3.37% | 833.33 nM -0.21% | 10000 nM 1.36%

N=C(N)c1ccc(-c2ccc(-c3ccc(C(=N)N)cc3)o2)cc1 [furamidine]
inactive: 1 nM -2.49% | 8.33 nM 0.26% | 100 nM -3.62% | 833.33 nM 0.94% | 10000 nM 2.72%

CN1CCC(=C2c3ccccc3CC(=O)c3sccc32)CC1 [ketotifen]
inactive: 1 nM 1.19% | 8.33 nM 4.8% | 100 nM 2.53% | 833.33 nM 1.27% | 10000 nM -3.64%

Cc1coc2c1C(=O)C(=O)c1c-2ccc2c(C)cccc12 [tanshinone-I]
inactive: 1 nM 1.07% | 8.33 nM -0.7% | 100 nM 0.25% | 833.33 nM -2.81% | 10000 nM -1.34%

C[C@]12C=CC(=O)C=C1CC[C@@H]1[C@@H]2CC[C@]2(C)OC(=O)CC[C@@H]12 [Testolactone]
inactive: 1 nM -1.05% | 8.33 nM -0.81% | 100 nM -0.43% | 833.33 nM -1.59% | 10000 nM 11.2%

Oc1ccc2ccccc2c1Cc1c(O)ccc2ccccc12
inactive: 1 nM 2.61% | 8.33 nM -1.04% | 100 nM 2.9% | 833.33 nM -1.96% | 10000 nM 5.77%

Cc1ccc(Cl)c(OCC(O)CNC(C)(C)C)c1 (stereo not given) [bupranolol]
inactive: 1 nM 1.32% | 8.33 nM -0.4% | 100 nM -5.32% | 833.33 nM -1.98% | 10000 nM -0.94%

CNCc1cc(-c2ccccc2F)n(S(=O)(=O)c2cccnc2)c1 [vonoprazan]
inactive: 1 nM -3.91% | 8.33 nM -1.43% | 100 nM -1.96% | 833.33 nM -1.21% | 10000 nM -4.64%

CN1Cc2c(C(=O)OC(C)(C)C)ncn2-c2ccsc2C1=O
inactive: 1 nM 2.57% | 8.33 nM 3.55% | 100 nM 1.79% | 833.33 nM 1.66% | 10000 nM -0.64%

CCN(CC)CCOc1ccc(/C(=C(\Cl)c2ccccc2)c2ccccc2)cc1 [clomifene]
active: 10000 nM 21.1%
inactive: 1 nM 0.1% | 8.33 nM 1.97% | 100 nM 2.27% | 833.33 nM 3.88%

C[C@]1(Cn2ccnn2)[C@H](C(=O)O)N2C(=O)C[C@H]2S1(=O)=O [tazobactam]
inactive: 1 nM 0.92% | 8.33 nM -1.48% | 100 nM 2.92% | 833.33 nM 0.65% | 10000 nM 2.47%

NC(=O)N/N=C/c1ccc(Oc2ccc(F)cc2)cc1
inactive: 1 nM -1.46% | 8.33 nM -1.91% | 100 nM -0.81% | 833.33 nM 1.11% | 10000 nM 3.26%

CCCN[C@@H]1CCc2c(OC)cccc2[C@@H]1C
inactive: 1 nM -1.51% | 8.33 nM -1.5% | 100 nM -0.05% | 833.33 nM -0.17% | 10000 nM -3.49%

C[C@H](Cc1ccc2c(c1)OC(C(=O)O)(C(=O)O)O2)NC[C@H](O)c1cccc(Cl)c1
inactive: 1 nM 0.95% | 8.33 nM 3.71% | 100 nM -1.72% | 833.33 nM -1.35% | 10000 nM 2.18%

CC(C)c1cc(-c2ccc(F)c3ccccc23)nc(N)n1
inactive: 1 nM 0.6% | 8.33 nM 1.62% | 100 nM -1.61% | 833.33 nM -3.71% | 10000 nM -2.34%

CCC(C)CCCC(=O)N[C@@H](CCN)C(=O)N[C@H](C(=O)N[C@@H](CCN)C(=O)N[C@H]1CCNC(=O)[C@H]([C@@H](C)O)NC(=O)[C@H](CCN)NC(=O)[C@H](CCN)NC(=O)[C@H](CC(C)C)NC(=O)[C@@H](CC(C)C)NC(=O)[C@H](CCN)NC1=O)[C@@H](C)O (stereo not given in full) [colistin]
inactive: 1 nM 0.955% | 8.33 nM -0.06% | 100 nM 3.56% | 833.33 nM 0.76% | 10000 nM -2.41%

O=C(C1CC1)N1CC[C@@H](Cc2n[nH]c(=O)n2-c2ccc(-c3ccc4occc4c3)cc2)C1
inactive: 1 nM -1.12% | 8.33 nM -1.14% | 100 nM -1.43% | 833.33 nM -0.64% | 10000 nM -4.48%

COc1cccc(-c2cc(F)ccc2[C@H]2Cc3nc(N)nc(C)c3C(=O)N2)n1
inactive: 1 nM -0.35% | 8.33 nM 0.26% | 100 nM -1.38% | 833.33 nM -0.51% | 10000 nM -10.9%

C[C@@]12CCc3occc3[C@H]1CC[C@@]13C[C@@H](CC[C@H]12)[C@@](O)(CO)C3 [cafestol]
inactive: 1 nM -4.07% | 8.33 nM -1.86% | 100 nM 2% | 833.33 nM 2.62% | 10000 nM 1.59%

CCC1=C[C@@H]2CN(C1)Cc1c([nH]c3ccccc13)[C@@](C(=O)OC)(c1cc3c(cc1OC)N(C)[C@H]1[C@@](O)(C(=O)OC)[C@H](OC(C)=O)[C@]4(CC)C=CCN5CC[C@]31[C@@H]54)C2 [vinorelbine]
inactive: 1 nM -1.63% | 8.33 nM -1.57% | 100 nM -1.35% | 833.33 nM -2.48% | 10000 nM -3.81%

— the supplement of paper PMC13380429
